Screening results deposited in PubChem by National Center for Advancing Translational Sciences (NCATS).
IMPase Li cell – qHTS Assay for Identifying the Cell-Membrane Permeable IMPase Inhibitors: Potentiation with Lithium; CHO-M1 cells, IP1 TR-FRET (IP-One), carbachol + lithium; Potency, µM (titrated, usually from 59.4 µM), for the others: top-dose activity, negative = IMPase inhibition, usual class: inhibitors; hit rate 0.35% among 210,000; AID 1457, 2008;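 note: IP1 builds up when IMPase is blocked and the TR-FRET signal falls; potency is the fitted concentration of half-maximal effect; plate controls were basal vehicle for no effect and high inhibitor control for full effect; nearly all actives have a fitted effect of over 50% in size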
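CHO-M1, 2000 cells/well, 16–30 h culture; cpd + low Li+, 30 min 37C; lysis with d2-IP1/Eu-anti-IP1 Ab, 10 min RT; TR-FRET 665/620 ratio and 620 channel; AC50 via Hill.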
12-hLO inh – qHTS Assay for Inhibitors of 12-hLO (12-human lipoxygenase). Polyunsaturated fatty acid lipoxygenase ALOX12 (Homo sapiens), P18054. Potency, µM (titrated, usually from 57.1 µM), for the others: at the top dose activity change, negative = inhibition, usual class: inhibitors. hit rate 0.12% among 150,000. purified 12-hLO, xylenol orange hydroperoxide absorbance; note: potency is the fitted concentration of half-maximal effect; nearly all actives have a fitted effect of over 55% in size
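Purified human 12hLO (150 nM final) was preincubated with compounds for 15 min at room temperature in 25 mM Hepes pH 7.0, 0.01% Triton X-100, then reacted with 40 uM arachidonic acid for 30 min. Hydroperoxide was detected with ferrous iron/xylenol orange.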
PNC assembly inh – High Content Assay for Compounds that inhibit the Assembly of the Perinucleolar Compartment; PC3M PTB-GFP, PNC prevalence imaging, 16 h; active compounds read low; activity change (PNC), negative = inhibition, % at 10 µM; hit rate 3.1% among 140,000; AID 2417, 2010;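 active = readout at or below -70, meaning at least 70% loss of cells showing the perinucleolar compartment, a nuclear body marking cancer cells; inconclusive = readout between -30 and a set limit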;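 note: plate controls were DMSO wells for no effect and camptothecin positive control wells for full effect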
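Compounds are pinned in duplicate onto adhered PC3M cells stably expressing GFP-tagged PTB and incubated 16 h at 37 C. Cells are then fixed, nuclei stained with Hoechst, and PNC-positive cells counted.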
IMPase cell inh – qHTS Assay for Identifying the Cell-Membrane Permeable IMPase Inhibitors; Inositol monophosphatase 1 (Rattus norvegicus), P97697; CHO-M1 cells, IP1 accumulation, HTRF TR-FRET ratio; inhibition (IP1 accumulation), % at 46.1 µM; 120,000 tested, under 10 active; AID 901, 2007; active = well fitted curve in the direction sought with a large enough effect in the signal ratio, not every such curve was filed as active; inconclusive = small, poorly fitted or top-dose-only effect, or a change in a side signal; inactive = no such curve, though single readings can be large or run the other way; the % refers to the signal ratio;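 note: cells stimulated with carbachol in lithium chloride buffer; plate controls were DMSO basal wells for no effect and reference inhibitor wells for full effect; higher means more IMPase inhibition seen as more IP1 and lower FRET ratio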
Target sequence (P97697 whole entry, looked up): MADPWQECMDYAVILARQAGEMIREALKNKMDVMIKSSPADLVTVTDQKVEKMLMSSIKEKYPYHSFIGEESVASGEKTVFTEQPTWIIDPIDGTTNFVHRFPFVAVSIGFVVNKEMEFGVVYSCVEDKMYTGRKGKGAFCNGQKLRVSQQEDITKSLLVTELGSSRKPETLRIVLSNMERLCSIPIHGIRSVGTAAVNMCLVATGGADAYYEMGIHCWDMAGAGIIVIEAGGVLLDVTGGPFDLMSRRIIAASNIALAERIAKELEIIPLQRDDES
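Seeded CHO-M1 cells were dosed with compound at up to 46 uM, stimulated with carbachol for 30 min, then lysed in IP-One detection reagents. Higher IP1 lowers the TR-FRET signal.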
HPGD inh – qHTS Assay for Inhibitors of HPGD (15-Hydroxyprostaglandin Dehydrogenase); 15-hydroxyprostaglandin dehydrogenase [NAD(+)] (Homo sapiens), P15428; purified HPGD, NADH fluorescence kinetic, PGE2 substrate; Potency, µM, for the others: at the highest dose activity change, negative = inhibition, usual class: inhibitors; hit rate 4.3% among 150,000; AID 894, 2007; active = well fitted inhibition curve with a large enough effect, not every such curve was filed as active; inconclusive = small, poorly fitted or top-dose-only effect, or another doubt; inactive = no such curve, though single readings can be large or run the other way; note: potency is the fitted concentration of half-maximal effect
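20 nM HPGD preincubated 15 min at room temperature with compound in 50 mM Tris-HCl pH 8, 0.01% Tween 20. Started with 1 mM NAD+ and 30 uM prostaglandin E2; NADH fluorescence (360/450 nm) read 5 times over 30-s intervals, last minus first.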
ALDH1A1 block – qHTS Assay for Inhibitors of Aldehyde Dehydrogenase 1 (ALDH1A1) | Purified ALDH1A1, NADH fluorescence, propionaldehyde substrate | Potency, µM (titrated, usually from 75.3 µM), for the others: top-dose activity, negative = inhibition, actives largely listed as inhibitors | hit rate 7.3% among 220,000 | Aldehyde dehydrogenase 1A1 (Homo sapiens), P00352; active = well fitted inhibition curve with a large enough effect, not every such curve was filed as active; inconclusive = small, poorly fitted or top-dose-only effect, or another doubt; inactive = no such curve, though single readings can be large or run the other way;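 note: potency is the fitted concentration of half-maximal effect; plate controls were no enzyme wells and a reference inhibitor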
Target sequence (P00352 whole entry, looked up): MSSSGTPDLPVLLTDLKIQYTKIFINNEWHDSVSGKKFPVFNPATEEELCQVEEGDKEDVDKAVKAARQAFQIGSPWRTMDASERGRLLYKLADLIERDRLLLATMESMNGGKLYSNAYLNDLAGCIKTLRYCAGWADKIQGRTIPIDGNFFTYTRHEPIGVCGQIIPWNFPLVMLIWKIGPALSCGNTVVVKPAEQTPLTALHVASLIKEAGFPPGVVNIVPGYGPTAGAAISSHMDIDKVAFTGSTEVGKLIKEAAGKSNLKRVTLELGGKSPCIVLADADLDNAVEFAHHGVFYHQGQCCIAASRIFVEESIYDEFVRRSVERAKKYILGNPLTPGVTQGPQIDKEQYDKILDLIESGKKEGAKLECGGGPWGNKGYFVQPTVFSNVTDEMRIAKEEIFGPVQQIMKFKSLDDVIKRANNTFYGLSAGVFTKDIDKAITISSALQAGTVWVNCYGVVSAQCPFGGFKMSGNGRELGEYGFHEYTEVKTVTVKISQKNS
Active calls of the source: *; ? = inconclusive; . = no result shown; [ ] = dose if it differs, or a comment. Rows were chosen to be rich in hits. Some 11% of all compounds tested hit in one or more screens of this group. Unless noted, calls come from the whole dose curve; as a rule, active = well fitted curve in the direction sought with a large enough effect; inconclusive = small, poorly fitted or top-dose-only effect, or another doubt; inactive = no such curve, though single readings can be large; an effect the other way counts as inactive or inconclusive. Unless noted, % is set by controls: 0 for no effect and ±100 for the full control effect.

SMILES	IMPase Li cell	12-hLO inh	PNC assembly inh	IMPase cell inh	HPGD inh	ALDH1A1 block
CC1(C)CC2CC(C)(CN2C(=O)COC(=O)c2n[nH]c(=O)c3ccccc23)C1 (configuration not stated)	18%[38.3 µM]	1%	-26	2	-6%	?
O=C(/C=C/Nc1ccc(F)cc1F)c1cccs1	-4%	1%	-23	-10	?	2.4µM*
N#C/C(=C\c1ccc([N+](=O)[O-])cc1)C(=O)Nc1ccccc1O	22%	-23%	-21	.	-13%	18µM*
Cc1c(C(=O)OCC2CCCCC2)[nH]c2c1C(=O)CC(c1ccccc1Cl)C2 (configuration not stated)	.	.	.	5	.	.
CCOC(=O)/C(=C\c1ccccc1)C(=O)c1cc(C(C)=O)c(Nc2ccccc2)s1	41%[38.3 µM]	0%	7	11	-11%	1%
COC1/C=C/OC2(C)Oc3c(C)c(O)c4c(O)c(c(/C=N/N5CCN(C)CC5)c(O)c4c3C2=O)NC(=O)/C(C)=C/C=C/C(C)C(O)C(C)C(O)C(C)C(OC(C)=O)C1C (configuration not stated)	19%	-6%	.	?	-16%	-2%
CC(=O)Nc1ccc(S(=O)(=O)N(Cc2ccco2)CC2CCCO2)cc1 (configuration not stated)	28%[38.3 µM]	2%	-11	4	-24%	13µM*
Cc1ccc(S(=O)(=O)NCc2ccc(C(=O)N3CCCC3)cc2)cc1	-2%	-5%	50	.	20µM*	?
CCOC(=O)C(=CNCC(=O)OC)C(=O)OCC	20%[38.3 µM]	0%	2	10[1.84 µM]	-4%	4%
CCCCCCCCCCCCCCCC(=O)NCC(=O)O	-2%	-2%	.	.	-2%	-1%
CCc1cc2c3c(c1)C(C)CC(C)(C)N3C(=O)C2=O (configuration not stated)	-2%	0%	59	.	-11%	0.32µM*
N#C/C(=N\Nc1cccc2ccccc12)c1nnc2n1CCCCC2	-4%	1%	-113*	-4	18µM*	22%
CC1CCC/C(=N/NC(=O)c2ccccc2-n2cccc2)C1 (configuration not stated)	-1%	3%	-109*	.	4%	?
COc1ccc(-n2c(=O)c(-c3ccc(Cl)cc3)nc3cncnc32)cc1	3%	-1%	.	.	-8%	-1%
Cc1ccc(S(=O)(=O)N(C)C)cc1NC(=O)c1cccnc1Oc1ccccc1	.	.	.	.	.	28µM*
CNC(=O)c1cc(Cl)c(OC)c(OC)c1	-2%	-6%	1	-12	?	22µM*
COc1cc(OC)cc(C(=O)NC(=S)N2CCCCCC2)c1	5%	.	.	.	.	3%
Cc1noc(C)c1CN1C(=O)NC(Cc2ccccc2)(Cc2ccccc2)C1=O	24%[38.3 µM]	1%	-107*	9	-2%	-4%
CCCCN1CCC[C@@H]1CNC(=O)c1cc(C#N)c2ccccc2c1OC	40%	1%	.	13	-21%	?
Cc1ccc(OCc2nnc(SCC(=O)N3CCOCC3)n2C)cc1	12%[38.3 µM]	1%	-107*	9	-14%	-1%
CN(C)S(=O)(=O)c1ccc(C(=O)OCc2ccc(C#N)cc2)cc1	26%[38.3 µM]	2%	?	0	-4%	-12%
CC(C)=CC1C=C(C)C(C)C2C(=O)NNC(=O)C12 (configuration not stated)	11%[38.3 µM]	14%	-16	-9	-9%	3.5µM*
Cc1nc2ccccc2c(=O)n1NC(=O)c1ccccc1Cl	5%[38.3 µM]	-6%	8	-1	-5%	5%
O=C(NCC1CCCO1)c1ccc(S(=O)(=O)N2CCC(c3nc4ccc(Cl)cc4[nH]3)CC2)cc1 (configuration not stated)	6%	-1%	-100*	4	-24%	-6%
O=C(NC(C(=O)c1ccccc1)N1CCCCCC1)c1ccco1 (configuration not stated)	8%	2%	?	-2	-5%	14µM*
SMILES	IMPase Li cell	12-hLO inh	PNC assembly inh	IMPase cell inh	HPGD inh	ALDH1A1 block
CC(=O)O[C@H]1CC[C@]2(C)C(=CC[C@H]3[C@H]4C[C@H]5O[C@]6(CC[C@H](C)CN6)[C@H](C)[C@@H]5[C@]4(C)CC[C@@H]32)C1	-11%	3%[11.4 µM]	.	.	-7%	-4%[13.5 µM]
CN(C)c1ccc(-c2nccc(NCCN3CCOCC3)n2)cc1	0%	-2%	.	.	?	?
O=C(NCc1ccccc1)c1cc(-c2ccncc2)nc2ccc(S(=O)(=O)N3CCOCC3)cc12	-4%	1%	13	.	-22%	0.79µM*
CCC(C)(C)NC(=O)c1ccc(S(=O)(=O)N(C)c2ccccc2OC)cc1	-6%[38.3 µM]	-2%	-9	?	-4%	4%
CC(=O)Nc1ccc(S(=O)(=O)N2CCSC2c2ccco2)cc1 (configuration not stated)	2%	.	.	.	.	?
O=[N+]([O-])c1cc(C(F)(F)F)ccc1N1CCC(O)CC1	-3%	.	.	.	.	11µM*
O=C(/C=C/NNC(=O)c1ccccc1)c1ccccc1	-2%[38.3 µM]	-3%	?	6	-29%	-9%
CCC(=O)N(Cc1cc2ccc(C)cc2n2nnnc12)C1CCCCC1	19%	2%	-13	-9	-3%	5µM*
CC1CCCCN1C(=O)CSc1nc(C2CC2)nc2c1cnn2-c1ccccc1 (configuration not stated)	27%[38.3 µM]	1%	-19	2	?	11µM*
CC(C)[C@H](NS(=O)(=O)c1cccc(Cl)c1)C(=O)OCC(=O)N1CCN(c2ccccc2)CC1	6%	-3%	-28	4	-9%	2.5µM*
CCOc1ccc(N2C(=O)CC(N(Cc3ccco3)C(=O)CC)C2=O)cc1 (configuration not stated)	1%	.	.	.	.	?
Cc1ccc(S(=O)(=O)N(C)c2ccc(C(=O)N3CCc4ccccc4C3)cc2)cc1	14%	.	.	.	.	1%
COc1ccc(N2C(=O)CC(SCCc3nc4ccccc4[nH]3)C2=O)cc1 (configuration not stated)	-2%[38.3 µM]	-3%	-7	0	-6%	-11%
COc1cccc(/C=N/N2C(=O)NC3(CCCCC3)C2=O)c1O	24%[38.3 µM]	-4%	35	-2	-15%	?
CCOC(=O)N1CCN(C(=O)CSc2nnc(COc3ccc(Cl)cc3)o2)CC1	10%[38.3 µM]	-6%	-30	-4	-9%	3%
O=C(Nc1nnc(SCC(=O)N2CCOCC2)s1)c1ccccc1	-5%	-1%	-89*	.	32µM*	-7%
CC(C)C1Oc2ccccc2N(CC(=O)NCCCN2C(C)CCCC2C)C1=O (configuration not stated)	2%[38.3 µM]	0%	?	9	-12%	7%
Cc1ccccc1-c1nc(NCc2cccnc2)c2ccccc2n1	16%	0%	.	.	-24%	22µM*
O=C(COC(=O)/C=C/c1ccc(Br)o1)Nc1ccccc1F	-10%	.	.	.	.	14µM*
CC(C)C[C@@H](CC(=O)N[C@@H](CCCN)CC(=O)N[C@@H]1CCNC[C@H]1C(=O)N[C@H](CC(=O)N[C@@H](CCC(=O)O)CC(=O)O)CC(C)C)NC(=O)[C@@H]1CNCC[C@H]1N	20%	0%	.	.	-3%	?
